Anthrax LF inh2 – blocks Bacillus anthracis lethal factor protease. multiplex microsphere protease cleavage assay, LF. inhibition, % at 10 µM. AID 588501. P15917. hit rate 0.12% among 360,000
Target sequence (P15917 whole entry, looked up): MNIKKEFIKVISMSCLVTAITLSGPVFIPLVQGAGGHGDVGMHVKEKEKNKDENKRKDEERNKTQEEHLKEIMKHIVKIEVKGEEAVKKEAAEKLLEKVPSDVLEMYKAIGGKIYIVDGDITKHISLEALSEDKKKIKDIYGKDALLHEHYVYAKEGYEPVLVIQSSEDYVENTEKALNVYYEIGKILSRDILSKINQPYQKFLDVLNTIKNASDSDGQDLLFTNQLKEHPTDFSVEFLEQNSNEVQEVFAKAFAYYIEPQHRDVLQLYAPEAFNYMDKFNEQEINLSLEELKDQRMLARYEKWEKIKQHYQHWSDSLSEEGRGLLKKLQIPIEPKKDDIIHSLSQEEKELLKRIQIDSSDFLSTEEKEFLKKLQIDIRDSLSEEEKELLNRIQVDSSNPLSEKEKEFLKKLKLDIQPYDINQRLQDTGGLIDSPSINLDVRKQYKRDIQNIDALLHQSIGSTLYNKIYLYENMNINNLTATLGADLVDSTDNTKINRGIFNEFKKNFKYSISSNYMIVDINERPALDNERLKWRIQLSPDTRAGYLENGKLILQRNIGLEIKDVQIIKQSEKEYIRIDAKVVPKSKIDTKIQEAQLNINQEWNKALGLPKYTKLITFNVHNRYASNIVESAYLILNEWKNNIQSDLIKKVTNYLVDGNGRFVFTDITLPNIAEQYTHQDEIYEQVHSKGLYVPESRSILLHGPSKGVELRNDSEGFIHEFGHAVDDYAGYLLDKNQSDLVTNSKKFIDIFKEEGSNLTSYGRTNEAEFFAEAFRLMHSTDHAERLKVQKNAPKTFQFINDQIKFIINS
MazF activator – increases E. coli MazEF RNase cleavage of RNA. FAM/BHQ RNA-DNA oligo cleavage fluorescence, 5 h. activation, % at 20 µM. hit rate 0.32% among 350,000. AID 504720; in the data active = activation above about 50%
BoNT A protease – inhibitors of Botulinum neurotoxin A light chain protease; hit rate 0.17% among 360,000; multiplex microsphere protease substrate cleavage, flow cytometry; inhibition, % at 10 µM
BoNT F protease – BoNT F light chain protease inhibition. Multiplex microsphere protease cleavage assay, flow cytometry. hit rate 0.22% among 360,000. inhibition, % at 10 µM; in the data active = inhibition above about 35%, passing the limit was not always enough; inconclusive = no clear call, values can overlap the other calls
Autofluor counter – flagged as autofluorescent in microsphere protease counterscreen; compound autofluorescence counterscreen, microsphere flow cytometry; active compounds read high; fluorescence intensity (test concentration not listed); hit rate 3.1% among 360,000; AID 624483; in the data active = fluorescence intensity above about 16000; inconclusive = no clear call, values can overlap the other calls
Hits are given with their value; 0 = inactive; ? = inconclusive; - = no result given. The list is not random: actives were taken first. Their share in the collection is about 3.6%. Rule as the data show it, unless noted: active = inhibition above about 30%; inconclusive = no clear call, values can overlap the other calls; inactive = below that.

SMILES | Anthrax LF inh2 | MazF activator | BoNT A protease | BoNT F protease | Autofluor counter
O=C(CCCN1C(=O)c2ccccc2C1=O)Oc1ccc(F)cc1 | 0 | 0 | 0 | 0 | 23354
COc1ccc(C(=O)N/C(=C\c2ccc(Cl)cc2)C(=O)NCCN2CCOCC2)cc1 | 0 | 0 | 0 | 0 | 0
Cc1ccc(NC(=O)CC2NCCNC2=O)cc1 (centres undefined) | 0 | 0 | 0 | 0 | 0
Cc1ccc(C)c(NC(=O)c2cc(-c3cc(C)c(C)cc3O)n[nH]2)c1 | 0 | 0 | 0 | 0 | 0
O=C(Cn1c(=S)[nH]c2ccccc2c1=O)N1CCC2(CC1)OCCO2 | 0 | 0 | 0 | 0 | 24695
CCC(C(=O)NC1CCCC1)N(C(=O)Cn1nnc(-c2ccc(OC)c(OC)c2)n1)C1CCCCC1 (centres undefined) | 0 | 0 | 0 | 0 | 16428
O=C(CSc1nnc(NC(=O)c2c(F)cccc2F)s1)Nc1ccc(F)cc1 | 0 | 179 | 0 | 0 | 0
Cc1nc(NC(=O)C23CC4CC(CC(C4)C2)C3)sc1Cc1ccc2c(c1)OCO2 | 0 | 0 | 0 | 0 | 0
CC(=O)OC1COC(OC(C)=O)CO1 (centres undefined) | 0 | 0 | 0 | 0 | 0
CCn1c2ccccc2c2nc3cc(S(=O)(=O)N4CCOCC4)ccc3nc21 | 33 | 0 | 40 | 0 | 0
CCn1c(SCC(=O)Nc2nncs2)nnc1C(C)NC(=O)c1ccccc1Br (centres undefined) | 0 | 0 | 0 | 0 | 0
CCOC(=O)Cn1c(-c2cccnc2Cl)nc2cc(C)c(C)cc21 | 0 | 0 | 0 | 0 | 22326
Nc1c(-c2ccccc2)cnn1-c1cccc([N+](=O)[O-])c1 | 0 | 0 | 0 | 0 | 17591
COC(=O)CCCC1=CC2=C(c3ccccc3)C(=O)C(C)(OC(=O)C3CCCC3)C(=O)C2=CN1CCc1c[nH]c2ccccc12 (centres undefined) | 0 | 53.8 | 0 | 0 | 0
CCOc1ccc(-n2c(Cc3cc(=O)[nH]c(=O)[nH]3)nnc2SCC)cc1 | 0 | 0 | ? | 0 | 19071
O=C(C[n+]1ccccc1)Nc1ccccc1C(=O)O | 0 | 0 | 0 | 0 | 0
CCC(C)n1nnc2c(=O)oc3ccccc3c21 (centres undefined) | 0 | 0 | 0 | 0 | 23717
Cc1nn(-c2ccc(F)cc2)c(Cl)c1/C=N/NC(=O)c1cccs1 | 0 | 68 | 0 | 0 | 0
Clc1cccc(-c2nc(NCc3cccnc3)c3ccccc3n2)c1 | 0 | 0 | 0 | 0 | 17205
CCC(=O)N1CCc2cc(S(=O)(=O)NC(C(=O)NC(C)c3ccccc3)C(C)C)ccc21 (centres undefined) | 0 | 0 | 0 | 0 | 0
COc1ccc(NC(=O)CN2CCN(S(=O)(=O)c3ccc(Cl)cc3)CC2)cc1 | 0 | 0 | 0 | 0 | 22877
Cc1cn([C@H]2C[C@H](O)[C@@H](CNC(=O)[C@@H]3CCCN3Cc3ccccc3)O2)c(=O)[nH]c1=O | 0 | 0 | 0 | 0 | 0
CSc1nnc(CCNS(=O)(=O)c2ccccc2Br)n1C | 0 | 0 | 0 | 0 | 0
CCS(=O)(=O)NC(C)C(c1cccs1)N1CCN(c2ccc(OC)cc2)CC1 (centres undefined) | 0 | 0 | 0 | 0 | 0
Cc1ccc(CNS(=O)(=O)c2ccc(-n3cccn3)cc2)cc1 | 0 | 0 | 0 | 0 | 0
SMILES | Anthrax LF inh2 | MazF activator | BoNT A protease | BoNT F protease | Autofluor counter
COc1ccc(/C=C2\SC(=S)N(Cc3cccnc3)C2=O)cc1C | 0 | 0 | 38 | 0 | 0
Cc1ccc2nc(SCC(=O)N3CCCc4ccccc43)nc(=O)n2c1 | 0 | 0 | 0 | 0 | 0
COc1ccc(Cl)cc1NC(=O)CSc1nnc(C2CC2)n1N | 0 | 0 | 0 | 0 | 0
O=C(NCCCN1CCCC1=O)c1ccc2c(=O)n(-c3ccccc3F)c(=S)[nH]c2c1 | 0 | 0 | 0 | 0 | 0
COC(=O)CN1C(=O)C2(OCCCO2)c2cc(Br)ccc21 | 0 | 0 | 0 | 0 | 23376
CC1=CC(C)(C)N(C(=O)c2ccccc2)c2ccc(C)cc21 | 0 | 0 | 0 | 0 | 0
O=C(CCNC(=O)c1ccc(Cl)cc1)NCC(c1ccco1)N1CCCC1 (centres undefined) | 0 | 0 | 0 | 0 | 0
COc1ccc(C2CC(c3ccc(Cl)cc3)Nc3nc(NC(=O)c4ccco4)nn32)cc1 (centres undefined) | 0 | 160 | 0 | 0 | 0
Cc1ccc(N2CS(=O)(=O)/C(=C/N(C)C)C2=O)cc1 | 0 | 0 | 0 | 0 | 21872
c1ccc(-c2nc(NCc3ccco3)c3oc4ccccc4c3n2)cc1 | 0 | 0 | ? | 0 | 22249
O=C1N(Cc2ccccc2)CC2(Br)COCOC12O (centres undefined) | 0 | 0 | 0 | 0 | 0
O=C(Cn1cnc2c(nnn2Cc2ccc(F)cc2)c1=O)NC1CCCC1 | 0 | 0 | 0 | 0 | 22114
O=S(Cc1ccccc1)CC(O)(c1ccccc1)c1ccccc1 (centres undefined) | 0 | 0 | 0 | 0 | 21390
COc1ccc(Cl)cc1NC(=O)C1CCCN(S(C)(=O)=O)C1 (centres undefined) | 0 | 0 | 0 | 0 | 0
Cc1ccc2c(c1)CCCN2C(=O)c1cc2ccccc2oc1=O | 0 | 0 | ? | 0 | 16268
Cc1nc2ncnn2c(N2CCN(C(=O)Cc3cccs3)CC2)c1C | 0 | 0 | 0 | 0 | 22223

Screens: PubChem, several laboratories
